The text below walks through data of PubChem BioAssay AID2685 (National Center for Advancing Translational Sciences (NCATS), 2010).

Out of some 320,000 compounds screened, about 2,100 (0.66%) were called active. Not shown: some 53% with an inconclusive outcome. Calls come from the whole dose curve; as a rule, active = well fitted inhibition curve with a large enough effect in the signal ratio, with a control signal flat (not every such curve was filed as active); inconclusive = small, poorly fitted or top-dose-only effect, or effect the other way, or a change in a side signal; inactive = flat fitted curve, though single readings scatter; the % refers to the signal ratio. The entries come from a sample that favours actives as a whole.
Potency is the fitted concentration of half-maximal effect.

This assay in a line: qHTS Assay for Lipid Storage Modulators in Drosophila S3 Cells.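 For cell number change: cells counted by Cell Tracker Red CMTPX staining in the red channel.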 For lipid storage change, negative = inhibition: % is set by controls: 0 for no effect and ±100 for the full control effect. The conditions noted are these: BODIPY lipid droplet fluorescence, 18-24 h, cells fed with added oleic acid; cell number change: measured here: cell count max response; series mostly up to 46.1 µM; lipid storage change, negative = inhibition: at the top concentration. The source says:
NIH Molecular Libraries Probe Production Centers Network [MLPCN] NIH Chemical Genomics Center [NCGC] MLPCN Grant: 1 R03 MH085686-01 Assay Submitter (PI): Beller, Mathias; Max-Planck-Institut fur Biophysikalische Chemie NCGC Assay Overview: Storing lipids as a reservoir for energy or the anabolism of elementary metabolites is a common feature of probably all cells and is conserved from bacteria to humans. The universal cellular lipid storage organelle is the so-called lipid storage droplet (LD). Although ubiquitous, LDs share a simple structure composed of a hydrophobic core that harbors the storage lipids, which is shielded by a droplet-specific phospholipid monolayer to which proteins are attached. The current model of LD biogenesis involves an incorporation of the lipid core into the membrane leaflets of the endoplasmic reticulum (ER) followed by a subsequent budding-like maturation of a LD, which ultimately pinches off. Once released, LD volume can increase by localized lipogenesis or fusion of existing droplet. Storage lipids are re-mobilized enzymatically by lipase activity. Lipase regulation in the adipocyte is heavily studied and involves multiple components including catecholamine signaling, the LD-associated proteins Perilipin and comparative gene identification (CGI-58) and at least two lipases named hormone sensitive lipase (HSL) and adipocyte triglyceride lipase (ATGL). LD regulation outside of the adipocyte is poorly understood and only few components are known. However, there is an urgent need to learn more about ectopic fat depots as mislocalized storage of lipids, for example in the liver or muscle, is an eminent health problem associated with insulin resistance or the metabolic syndrome. We developed a laser-scanning cytometer assay to enable 1,536-well screening and combined the results of the small molecules screen with an RNAi database based on lipid storage.
Triacsin C (Sigma-Aldrich T-4540), an inhibitor of long-chain fatty acyl CoA synthetase that blocks synthesis of triglycerides, was used as a positive control for lipid under-storage. A total of 23 nL of compound solution of different concentrations were transferred to the assay plates using a Kalypsys pin tool equipped with a 1,536-pin array containing 10-nL slotted pins (FP1S10, 0.457-mm diameter, 50.8 mm long; V&P Scientific). One microliter of oleic acid (400 uM) was added, and the plate was lidded with stainless steel rubber gasket lined lids containing pinholes. […] Fluorescence was detected by excitation of the fluorophores with a 488-nm laser on an Acumen Explorer (TTP Lab Tech). The total intensity in channel 2 (500-530 nm) reflected lipid droplet accumulation. Cells were detected using channel 3 (575-640 nm) with 5-um width and 100-um depth filters. The ratio of the number of objects in PMT channel 2 over the number of objects in PMT channel 3 was also calculated. Percent activity was computed relative to an internal control (100% inhibited lipid droplet deposition due to the presence of 20 uM Triacsin C), which was added to 32 wells/plate.
Take `Cc1ccc(S(=O)(=O)Nc2ccc(-n3cnnn3)cc2)c(C)c1`: the Potency was 0.58 µM (active) and the cell number change is -8.9%.
In the case of `CN(c1ccccc1)S(=O)(=O)c1ccc(C(=O)OCC(=O)N2CCOCC2)cc1`, the outcome was inactive.
For `Cc1ccc(NC(=S)NC(C)CCc2ccccc2)cc1C` (stereo unspecified), the “lipid storage change, negative = inhibition” value is 23.3% (inactive) and the cell number change is 23.4%.
Take `N#C/C(=C/c1ccc(C(=O)O)cc1)C(=O)Nc1ccccc1`: the “lipid storage change, negative = inhibition” value was -13.8% (inactive).
As for `O=C1CC(N2CCN(C/C=C/c3ccccc3)CC2)C(=O)N1CCc1ccccc1` (stereo unspecified), the Potency is 3.26 µM (active) and the cell number change is -18.6%.
`Cc1ccc(S(=O)(=O)N2CCN(C(=O)COC(=O)Cc3ccc(F)cc3)CC2)c(C)c1`: the “lipid storage change, negative = inhibition” value was 3.61% (inactive) and the cell number change was -6.09%.
For `COc1nn(CC(=O)N2N=C(C)CC2(O)C(F)(F)F)cc1[N+](=O)[O-]` (stereo unspecified), in that order: 7.76% (inactive) and 11.8%.
For `COc1cc(NC(=O)COc2ccccc2Cl)ccc1NC(=O)c1cccs1`, the Potency is 4.61 µM (active).
`CCCn1c(-c2cc(OC)c(OC)c(OC)c2)nc2c1c(=O)[nH]c(=O)n2Cc1ccccc1`: the Potency was 0.651 µM (active).
For `COCCN(C(=O)CSc1nc2ccc(C)cc2[nH]1)c1c(N)n(Cc2ccccc2)c(=O)[nH]c1=O`, the compound was classed as inactive and the cell number change was -11.3%.
On to `CCCCC1C2C(=O)N(c3ccc(C)cc3)C(=O)C2ON1c1ccccc1` (stereo unspecified), for which the “lipid storage change, negative = inhibition” value was 0.528% (inactive) and the cell number change was 7.09%.
For `Cc1cccc(N(CC(N)=O)C2SC(=O)NC2=O)c1` (stereo unspecified), in that order: -0.47% (inactive) and 8.77%.
On the same counts, the results for `COc1ccccc1N1CCN(CC(=O)Nc2ccnn2C2CCCC2)CC1` are 6.76% (inactive) and 1.72%.
Consider `CC(C)=C1C2CCC1C(C(=O)NCCc1ccccc1)C2C(=O)O` (stereo unspecified), for which the result was inactive and the cell number change was 6.84%.
On the same counts, the results for `Cc1ccc(-c2ccc(S(=O)(=O)NCc3ccco3)cc2)cc1` are “inactive” and 2.5%.
On the same counts, the results for `CN(C)S(=O)(=O)c1ccc(NC(=O)c2ccc([N+](=O)[O-])cc2)cc1` are “inactive” and -1.07%.
As to `COC(=O)CNC(=O)CNC(=O)Nc1ccccc1`, the “lipid storage change, negative = inhibition” value is 7.48% (inactive) and the cell number change is 1.69%.
On the same counts, the results for `O=[N+]([O-])c1cccc(-c2nc(-c3ccccc3)c(-c3cccs3)[nH]2)c1` are -10.9% (inactive) and -14.7%.
Consider `CC(C)c1cc(C(=O)N2CCCC(C(=O)c3ccc4ccccc4c3)C2)on1` (stereo unspecified), for which the “lipid storage change, negative = inhibition” value is 6.79% (inactive).
On to `CCc1ccc(OCCn2ccnc2)cc1`, for which the “lipid storage change, negative = inhibition” value is 12.1% (inactive) and the cell number change was -22.2%.
With `CC(C)C(=O)Nc1cccc(C(=O)Nc2ccc(S(=O)(=O)N3CCOCC3)cc2)c1`, the Potency is 13 µM (active) and the cell number change is -1.62%.
On to `N#Cc1sc2nc(-c3cccs3)cc(-c3ccc(F)cc3)c2c1N`, for which the compound was classed as inactive and the cell number change is -15.9%.
In the case of `O=C(O)c1ccccc1N/N=C/C1=C(N2CCOCC2)C(=C\c2ccccc2)/CC1`, the “lipid storage change, negative = inhibition” value is 8.4% (inactive).
Regarding `CNNC(=O)C(C)NC(=O)c1ccc(Br)cc1` (stereo unspecified), the “lipid storage change, negative = inhibition” value was 11.6% (inactive) and the cell number change was 10.8%.
Take `O=C(Nc1cccc(-n2cnnn2)c1)c1cccc(Cl)c1`: the Potency was 14.6 µM (active) and the cell number change is -16%.
As to `COc1cccc(CN2C(=O)C(C)N(C(=O)c3ccccc3)c3ccccc32)c1` (stereo unspecified), the “lipid storage change, negative = inhibition” value is -3.54% (inactive) and the cell number change is -9.22%.
On to `Cc1csc(N(C(=O)Cc2ccccc2F)c2ccccc2)n1`, for which the result was inactive and the cell number change is 3.81%.
In the case of `COc1cc(S(=O)(=O)NCc2ccccc2)ccc1Br`, the “lipid storage change, negative = inhibition” value is -0.0691% (inactive) and the cell number change is 5.28%.
For `CCOC(=O)CN(C(=O)COc1nc(C)cc(C)c1C#N)c1cccc(Cl)c1`, in that order: 3.11% (inactive) and 6.09%.
For `CCOC(=O)c1cnc2c(OC)cccc2c1Oc1ccccc1`, in that order: -5.84% (inactive) and 0.518%.
On to `O=C(NCCc1ccc(F)cc1)Nc1ccc([N+](=O)[O-])cc1`, for which the Potency was 13 µM (active) and the cell number change came to 18.2%.
For the compound `CCOc1ccc(CN2CCC(=O)NC2=O)cc1`, the “lipid storage change, negative = inhibition” value was -8.2% (inactive) and the cell number change is -4.82%.
With `COc1cccc(-c2cccc(NC(=O)C3CCN(CC4CCOC4)CC3)c2)c1` (stereo unspecified), the Potency was 16.4 µM (active) and the cell number change came out at -23.3%.
For the compound `CC1CCc2nc(N)c(C#N)c(-c3cccn3C)c2C1` (stereo unspecified), the outcome was inactive.
In the case of `COc1ccc(CCNC(=O)c2ccc(=O)[nH]c2)cc1OC`, the “lipid storage change, negative = inhibition” value was 6.46% (inactive) and the cell number change was 10.1%.
Take `N#C/C(=C\c1ccccc1OCC(=O)O)c1nc2ccccc2[nH]1`: the “lipid storage change, negative = inhibition” value is -13.5% (inactive).
As to `N#C/C(=C/c1ccccc1)C(=O)NCc1ccccc1`, the Potency was 2.59 µM (active) and the cell number change is 18.6%.
